Where “and” joins values, the source holds several entries; their conditions need not be identical. Equal entries are not always repeated. Records with an inconclusive call do not appear. Where a structure was tested more than once in an assay, its records may differ in their call. Calls of active or inactive are those of the source. Unless noted, the call rests on the fitted dose curve; in most records, active means well fitted curve in the direction sought with a large enough effect; inconclusive means small, poorly fitted or top-dose-only effect, or another doubt; inactive means no such curve, though single readings can be large; an effect the other way counts as inactive or inconclusive.
Assays:
[1] = Stat Signaling Pathway (AID 446; active means well fitted curve in either direction with a large enough effect, not every such curve was filed as active;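 further: ME-180 cervical cancer cells given 40 pM IL-6 alongside compound; SIE-controlled beta-lactamase reporter measured as 460/530 nm FRET emission ratio; on the % scale 0 is the no-effect control and ±100 the full control effect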); details: ME-180 (cervical carcinoma) SIE beta-lactamase reporter, IL-6 stimulated, 5 h
Method in brief: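 Normalization used AC90 stimulation (300 pM IL-6) and AC90 inhibition (125 nM pan-JAK inhibitor at 40 pM IL-6). The underlying signal is SIE-driven beta-lactamase in ME-180 cells after 5 h IL-6 exposure with compound.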

[2] = Cell Viability - N2a (AID 540); details: N2a mouse neuroblastoma cell viability; activity change, negative = cytotoxicity: at 92.2 µM (top of the series);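 further: plate controls were DMSO alone for no effect and tamoxifen control for full effect; nearly all actives have a fitted effect of over 45% in size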
Method in brief: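 N2a mouse neuroblastoma, 1500 cells/well, 5 hr settle; compound 40 hr, 37 °C; CellTiter-Glo 20 min RT; luminescence; Hill-fit AC50.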

[3] = Cell Viability - NIH 3T3 (AID 541); details: NIH 3T3 cell viability, qHTS;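 further: cells exposed to compound for 40 hours; plate controls were DMSO alone for no effect and tamoxifen positive control for full effect; nearly all actives have a fitted effect of over 25% in size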
Method in brief: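 qHTS format; 40 hr compound exposure, 37 °C; CellTiter-Glo luminescence (cellular ATP) read-out after 20 min at RT. Decrease in ATP = cytotoxicity; AC50 from standard Hill fit.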

[4] = Cell Viability - HUV-EC-C (AID 542); details: HUV-EC-C endothelial cell viability, qHTS; series mostly up to 92.2 µM;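 further: cells exposed to compound for 40 hours; on the % scale 0 is the no-effect control and ±100 the full control effect; nearly all actives have a fitted effect of over 35% in size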
Method in brief: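 Luminescent ATP read-out (CellTiter-Glo, 20 min room temperature) after 40 hr compound treatment of HUV-EC-C cells at 37 °C. Concentration-response data fitted with the standard Hill equation to give AC50; tamoxifen and doxorubicin served as positive controls.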

[5] = Cell Viability - H-4-II-E (AID 543); details: H-4-II-E rat hepatoma viability; series mostly up to 92.2 µM;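 further: cells exposed to compound for 40 hours; on the % scale 0 is the no-effect control and ±100 the full control effect; nearly all actives have a fitted effect of over 35% in size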
Method in brief: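 qHTS, rat hepatoma H-4-II-E, 1500 cells/well; 40 hr compound exposure, 37 °C; CellTiter-Glo ATP luminescence after 20 min RT; AC50 by standard Hill fit.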

[6] = Cell Viability - SH-SY5Y (AID 544); details: SH-SY5Y neuroblastoma cell viability; series mostly up to 92.2 µM;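 further: cells exposed to compound for 40 hours; nearly all actives have a fitted effect of over 55% in size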; further: potency means the concentration at half of the fitted maximal effect
Method in brief: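 SH-SY5Y, 1500 cells/well, 5 hr pre-incubation 37 °C; cpd 40 hr 37 °C; CellTiter-Glo 20 min RT; luminescence (ATP) read. qHTS concentration-response, Hill fit → AC50. Tamoxifen, doxorubicin as positive controls.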

[7] = Cell Viability - Renal Proximal Tubule (AID 545); details: renal proximal tubule cells viability; activity change, negative = cytotoxicity: at 91.7 µM (top of the series);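 further: cells exposed to compound for 40 hours; 0% = DMSO only and -100% = 100 µM tamoxifen; nearly all actives have a fitted effect of over 40% in size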
Method in brief: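 Rat kidney proximal tubule cells, freshly isolated; 1000 cells/well, 5 hr settle, compound 40 hr 37 °C. CellTiter-Glo 20 min RT, luminescence read. AC50 by standard Hill fit.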

[8] = molecular target: Glucocorticoid receptor (Homo sapiens) (UniProt P04150); assay: GR-EFC Redistribution (AID 451; calls by dose curve; further: potency means the concentration at half of the fitted maximal effect); details: CHO-K1 GR-EFC translocation, beta-gal luminescence, 2 h
Method in brief: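 Translocation of GR-ED fusion to nuclear EA restores b-gal, read by luminescence after 1 h room-temperature detection. Engineered CHO-K1 biosensor cells, 1,000/well, exposed 2 h at 37 C to titrations up to 46 uM final.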

[9] = molecular target: Mitogen-activated protein kinase 10 (Mus musculus) (UniProt Q61831); assay: JNK3 AlphaScreen Assay (AID 530; active means well fitted curve in either direction with a large enough effect, not every such curve was filed as active;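 further: kinase came from lysate of stimulated human HepG2 cells; signal reports phosphorylation of biotinylated GST-cJun 1-79 at Ser73 with 10 µM ATP; on the % scale 0 is the no-effect control and ±100 the full control effect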); details: JNK3 lysate, c-Jun phosphorylation; series mostly up to 57.1 µM
Method in brief: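 Kinase buffer: 20 mM Tris-HCl pH 7.6, 10 mM MgCl2, 1 mM DTT, 0.1 mM Na3VO4, 0.01% Tween-20; ATP 10 uM. Substrate biotin-GST-cJun(1-79), enzyme from activated HepG2 lysates. Detection by Ser73 phospho-antibody AlphaScreen.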

[10] = molecular target: Glucocorticoid receptor (Homo sapiens) (UniProt P04150); assay: GR-GFP Redistribution (AID 450;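 active means compounds whose dose series gives a full or clear partial fitted curve of increased nuclear translocation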; further: potency means the concentration at half of the fitted maximal effect); details: U2OS GR-GFP nuclear translocation, laser cytometry, 2 h
[11] = activity change, negative = cytotoxicity: at 92.2 µM (top of the series)
[12] = at 38 µM (top of the series) unless noted

Chain of Glucocorticoid receptor (Homo sapiens) (P04150 whole entry, looked up, the tested form may be a part): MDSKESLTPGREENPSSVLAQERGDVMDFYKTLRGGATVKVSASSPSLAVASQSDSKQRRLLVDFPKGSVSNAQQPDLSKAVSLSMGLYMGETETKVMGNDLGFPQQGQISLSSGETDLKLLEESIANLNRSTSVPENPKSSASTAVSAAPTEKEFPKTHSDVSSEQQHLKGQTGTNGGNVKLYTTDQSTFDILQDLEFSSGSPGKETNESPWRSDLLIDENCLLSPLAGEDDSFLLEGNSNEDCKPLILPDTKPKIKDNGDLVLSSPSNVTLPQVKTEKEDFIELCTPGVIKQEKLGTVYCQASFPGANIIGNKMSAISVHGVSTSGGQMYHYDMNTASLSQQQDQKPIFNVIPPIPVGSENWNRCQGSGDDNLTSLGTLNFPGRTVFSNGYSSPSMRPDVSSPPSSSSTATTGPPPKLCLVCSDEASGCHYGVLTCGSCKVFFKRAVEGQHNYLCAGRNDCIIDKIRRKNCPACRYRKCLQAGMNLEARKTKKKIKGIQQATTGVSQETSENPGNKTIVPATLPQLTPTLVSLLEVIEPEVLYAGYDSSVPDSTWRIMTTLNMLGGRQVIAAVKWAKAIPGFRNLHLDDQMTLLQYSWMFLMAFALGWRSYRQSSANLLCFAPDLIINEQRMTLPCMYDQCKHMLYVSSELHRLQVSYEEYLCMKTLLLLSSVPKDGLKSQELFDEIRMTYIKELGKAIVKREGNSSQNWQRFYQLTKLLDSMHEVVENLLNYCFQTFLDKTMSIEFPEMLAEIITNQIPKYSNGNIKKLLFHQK

C[N+]1(C)CCN(c2ccccc2)CC1
inactive: activity, negative = inhibition ([1]; at 17.2 µM (top of the series)) -10% | activity, negative = inhibition ([1]; at 38 µM (top of the series)) -4.82%

NNC(N)=O
inactive: Potency [2] | Potency [3, 11] | Potency [4] | Potency [5] | Potency [6] | Potency [7]

CN(N=O)c1cc(O)ccc1O
inactive: Potency [8] > 46 µM

COc1ccc2[nH]cc(CCN)c2c1
inactive: activity, negative = inhibition [1, 12] -1.18% | Potency [8] > 46 µM

COc1ccc2[nH]c3c(c2c1)CCNC3
inactive: activity, negative = inhibition [1, 12] 9.97% | Potency [8] > 46 µM

CCCN(CCC)CCc1ccc(O)c(O)c1
inactive: activity, negative = inhibition [1, 12] -14.3% | Potency [8] > 46 µM | outcome [9]

N#CC(C#N)=Cc1cc(O)c(O)c(O)c1
inactive: activity, negative = inhibition [1, 12] 2.4% | Potency [8] > 46 µM

CCS(=O)(=O)Nc1cccc(C(=C2CCCCC2)c2cnc[nH]2)c1
inactive: activity, negative = inhibition [1, 12] -26.3% | Potency [8] > 46 µM

CN(N=O)c1ccc(O)c(O)c1
inactive: Potency [10] > 46 µM | Potency [8] > 46 µM

O=c1c2ccccc2[se]n1-c1ccccc1
inactive: Potency [10] > 46 µM and > 20.6 µM | Potency [8] > 46 µM and > 20.6 µM

C[N+](C)(C)CCOC(=O)CBr
inactive: activity, negative = inhibition [1, 12] -5.3% | Potency [8] > 46 µM

CCC(=O)O[C@@](Cc1ccccc1)(c1ccccc1)[C@@H](C)CN(C)C
inactive: activity, negative = inhibition [1, 12] 5.74% [at 17.2 µM] | outcome [9]

c1ccc2c(N3CCNCC3)cccc2c1
inactive: activity, negative = inhibition [1, 12] -46.5% | Potency [8] > 46 µM

C[N+](C)(C)CC#CCN1CCCC1=O
inactive: Potency [10] > 46 µM | Potency [8] > 46 µM

CC(C)(C)c1cc(O)ccc1O
inactive: activity, negative = inhibition [1, 12] -2.67% [at 7.69 µM] | Potency [8] > 9.22 µM | outcome [9] | Potency [2] | activity change, negative = cytotoxicity ([3]; at 92.2 µM (top of the series)) -22.3% | Potency [4] | Potency [5] | Potency [7]
active: activity change, negative = cytotoxicity [3, 11] -106% | Potency [6] 10 µM and 12.6 µM

CCCN1CCc2cc(O)cc3c2[C@H]1Cc1ccc(O)c(O)c1-3
inactive: activity, negative = inhibition [1, 12] 39.4% | Potency [8] > 46 µM | outcome [9]

N#CCCN
inactive: activity, negative = inhibition [1, 12] 20.4% | Potency [8] > 46 µM | outcome [9]

CC(C)(C)c1cc(C=C(C#N)C#N)cc(C(C)(C)C)c1O
inactive: Potency [8] > 46 µM | outcome [9]

NCCc1ccc(S(=O)(=O)F)cc1
inactive: Potency [10] > 46 µM | Potency [8] > 46 µM | outcome [9]

O=c1ccc2[nH]cc(C3=CCNCC3)c2[nH]1
inactive: Potency [8] > 46 µM

c1cc2c(c(NC3=NCCN3)c1)CCCC2
inactive: activity, negative = inhibition [1, 12] 4.34% [at 7.69 µM] | Potency [8] > 9.22 µM

CCN(CCCl)Cc1ccccc1Br
inactive: Potency [8] > 46 µM | outcome [9]

CN1[C@@H]2CC[C@H]1CC(OC1c3ccccc3CCc3ccccc31)C2 (stereo not given in full)
inactive: activity, negative = inhibition [1, 12] 5.86% [at 17.2 µM] | Potency [8] > 20.6 µM | outcome [9]

CCCCCCC(C)(C)c1ccc([C@@H]2C[C@H](O)CC[C@H]2CCCO)c(O)c1
inactive: activity, negative = inhibition [1, 12] -25.8% | Potency [8] > 46 µM | outcome [9]

OCc1cnc[nH]1
inactive: Potency [8] > 46 µM

O=C(O)c1cc[c]([Hg][Cl])cc1
inactive: activity, negative = inhibition [1, 12] -0.208% | Potency [8] > 46 µM | outcome [9]

NCCc1c[nH]c2ccc(C(N)=O)cc12
inactive: activity, negative = inhibition [1, 12] 4.94% | Potency [8] > 46 µM | outcome [9]

CNC(=O)OCC[N+](C)(C)C
inactive: Potency [8] > 46 µM | outcome [9]

CN1CCc2cccc(Cl)c2CC1
inactive: activity, negative = inhibition [1, 12] 15.3% | Potency [8] > 46 µM

Cc1sc2ccccc2c1CC1=NCCN1
inactive: Potency [10] > 46 µM | Potency [8] > 46 µM | outcome [9]

C[N+]1(C)[C@@H]2CC[C@H]1CC(OC(=O)c1c[nH]c3ccccc13)C2 (stereo not given in full)
inactive: Potency [10] > 46 µM | Potency [8] > 46 µM | outcome [9]

O=C1C=CC(=O)C=C1
inactive: activity, negative = inhibition [1, 12] -5.57% | Potency [2] | Potency [4] | Potency [5] | Potency [6] | Potency [7]

CCCN(CCC)[C@@H]1CCc2cccc(O)c2C1
inactive: activity, negative = inhibition [1, 12] -0.802% | Potency [8] > 46 µM

C[C@@H]1O[C@H](C[N+](C)(C)C)CS1
inactive: activity, negative = inhibition [1, 12] 19.2% | Potency [8] > 46 µM | outcome [9]

NNC(=O)c1ccc(O)cc1
inactive: activity, negative = inhibition [1, 12] 13.1% | Potency [8] > 46 µM

O=[N+]([O-])c1ccccc1
inactive: outcome [9] | Potency [2] | Potency [3, 11] | Potency [4] | Potency [5] | Potency [6] | Potency [7]

CC(=O)NBr
inactive: Potency [8] > 46 µM | outcome [9]

CCOC(=O)c1ccccc1C(=O)OCC
inactive: Potency [2] | Potency [3, 11] | Potency [4] | Potency [5] | Potency [6] | Potency [7]

O=C1CCO1
inactive: Potency [2] | Potency [3, 11] | Potency [4] | Potency [5] | Potency [6] | Potency [7]

NC(=O)COc1c(F)cc(SCCNS(=O)(=O)c2ccccc2)cc1F
inactive: Potency [8] > 46 µM | outcome [9]

CCCCCCCCOC(=O)c1ccccc1C(=O)OCCCCCCCC
inactive: Potency [2] | Potency [3, 11] | Potency [4] | Potency [5] | Potency [6] | Potency [7]

C[C@H]1CCC[C@H](O)CCCCCc2cc(O)cc(O)c2C(=O)O1
inactive: Potency [2] | Potency [4] | Potency [5] | Potency [7]
active: activity change, negative = cytotoxicity [3, 11] -108%

COC1=CC(=O)O[C@@H](/C=C/c2ccccc2)C1
inactive: Potency [2] | Potency [3, 11] | Potency [4] | Potency [6] | Potency [7]

Clc1ccccc1Cl
inactive: outcome [9] | Potency [2] | Potency [3, 11] | Potency [4] | Potency [5] | Potency [6] | Potency [7]

— PubChem BioAssay (NCATS)
